# Data as given in publication PMC4336329 (PLoS ONE, 2015).
# Among all 310,000 compounds or so, about 14,000 (4.5%) showed an effect of 50% or more. The effect is printed as a negative number. This excerpt belongs to a sample that is enriched for strong results.
# Biological target: human ether-à-go-go-related gene (hERG) potassium channel (human, UniProt Q12809)
# Assay: primary screen, population patch clamp on CHO cells stably expressing hERG; higher = less effect of the substance
# 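Further: peak tail current of the secondary pulse compared with the same well before compound.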
# Chain of human ether-à-go-go-related gene (hERG) potassium channel (Q12809 whole entry, looked up): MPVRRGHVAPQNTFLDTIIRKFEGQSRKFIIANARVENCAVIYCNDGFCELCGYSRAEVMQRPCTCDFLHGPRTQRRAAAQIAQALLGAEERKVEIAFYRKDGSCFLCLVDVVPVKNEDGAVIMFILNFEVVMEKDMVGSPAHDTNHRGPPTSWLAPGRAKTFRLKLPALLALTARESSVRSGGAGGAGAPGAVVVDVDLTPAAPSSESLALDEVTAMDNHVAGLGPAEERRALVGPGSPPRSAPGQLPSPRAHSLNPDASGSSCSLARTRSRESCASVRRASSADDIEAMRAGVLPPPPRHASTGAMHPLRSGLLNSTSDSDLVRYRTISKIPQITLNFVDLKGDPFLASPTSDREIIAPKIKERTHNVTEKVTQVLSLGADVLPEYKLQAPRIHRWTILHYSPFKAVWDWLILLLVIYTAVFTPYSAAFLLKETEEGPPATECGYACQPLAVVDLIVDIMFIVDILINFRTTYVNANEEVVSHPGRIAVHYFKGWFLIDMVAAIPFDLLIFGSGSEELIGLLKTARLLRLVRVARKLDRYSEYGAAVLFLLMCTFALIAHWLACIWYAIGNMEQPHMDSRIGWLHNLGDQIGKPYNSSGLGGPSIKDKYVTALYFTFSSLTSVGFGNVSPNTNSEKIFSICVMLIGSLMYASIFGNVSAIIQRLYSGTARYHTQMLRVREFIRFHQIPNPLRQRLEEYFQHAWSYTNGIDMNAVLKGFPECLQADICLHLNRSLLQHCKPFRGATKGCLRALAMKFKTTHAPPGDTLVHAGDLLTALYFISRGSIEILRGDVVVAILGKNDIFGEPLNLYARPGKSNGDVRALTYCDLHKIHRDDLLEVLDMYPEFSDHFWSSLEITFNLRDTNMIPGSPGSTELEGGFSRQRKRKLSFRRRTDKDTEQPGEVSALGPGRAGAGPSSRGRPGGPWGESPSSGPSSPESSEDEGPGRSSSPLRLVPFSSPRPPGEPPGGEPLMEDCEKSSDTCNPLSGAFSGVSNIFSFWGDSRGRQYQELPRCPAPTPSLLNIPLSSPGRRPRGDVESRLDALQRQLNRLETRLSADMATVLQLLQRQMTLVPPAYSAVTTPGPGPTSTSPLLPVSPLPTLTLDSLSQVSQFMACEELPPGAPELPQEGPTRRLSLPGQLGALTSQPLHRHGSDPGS
row,Compound,"hERG current change (%, negative = inhibition) at 10uM"
1,CCOc1ccccc1C(=O)Nc1nnc(C(C)C)s1,-1.92%
2,CC(=O)N1CCN(S(=O)(=O)c2cccc(C(=O)NCCC3=CCCCC3)c2)CC1,-8.54%
3,CN1CCN(C(=O)c2ccc3c(c2)N(Cc2ccccc2F)C(=O)c2ccccc2S3=O)CC1 (stereo not shown),5.05%
4,COc1ccc(CN2CCC(n3nccc3NC(=O)C3CCCC3)CC2)cc1,-68.9%
5,CSc1ccccc1C(=O)N1CCCCC1,-9.98%
6,O=C(c1cc(COc2ccc(F)cc2F)on1)N1CCN(C(=O)c2ccco2)CC1,-57.3%
7,COc1cccc(NC(=S)N(CCCN2CCCC2)Cc2cccn2Cc2ccc(Cl)cc2)c1,-41.2%
8,Cc1nc2ncccn2c1-c1csc(Nc2cccc(C(=O)O)c2)n1,5.55%
9,Cc1cccc(NC(=O)CCN2CCN(C)CC2)c1.Cl,6.48%
10,Cc1cc(-c2ccc(C)c(S(=O)(=O)NCC3CCN(Cc4ccc(F)cc4)CC3)c2)on1,-66.2%
11,Cn1c(SCC(=O)Nc2ccc3[nH]c(=O)[nH]c3c2)nnc1-c1ccc(F)cc1,7.63%
12,Cn1c(=O)c2c(nc(SCC(=O)c3cccs3)n2Cc2ccc(F)cc2)n(C)c1=O,-13.2%
13,Cc1ccc(OCC(O)CN2CCc3ccccc3C2)c(C)c1.Cl (stereo not shown),-72.3%
14,CC1CCC(C(C)C)C(OCC(O)CN2CCOCC2)C1.Cl (stereo not shown),-0.613%
15,O=C(COc1ccccc1)Nc1nnc(COc2ccccc2)s1,4.24%
16,CCCCCCCC(=O)N1c2ccccc2NC(=O)C1CC(=O)Nc1ccc(C(=O)O)cc1 (stereo not shown),13.6%
17,O=C(COC(=O)c1c[nH]c2ccccc12)Nc1ccc([N+](=O)[O-])cc1,-0.338%
18,Cn1cc(C(O)CN2CCCCC2)c2ccccc21 (stereo not shown),9.26%
19,COc1ccc(-n2c(SCC(=O)Nc3nc(C)cs3)nnc2-c2ccoc2C)cc1,-81%
20,CC(C)CCN1CCN(Cc2ccc(N3CCNC3=O)cc2)CC1CCO (stereo not shown),-20.1%
21,CCCCN(C)C(=O)c1nc2ccccn2c1CNCCCn1nnc2ccccc21,-38%
22,CCN(CC)CCn1c(NCc2ccco2)nc2ccccc21.Cl,-73%
23,Cc1cccc(C)c1NC(=S)N(CCN1CCCCCC1)Cc1ccco1,-34.9%
24,CN(C)/C=N/c1nc2nccc(-c3ccc(F)cc3)n2n1,13.8%
25,COc1ccc(CNc2nnnn2C)cc1,20.9%
26,CC(C)CN1CCN(Cc2cc(F)ccc2-n2cccn2)CC1CCO (stereo not shown),-6.87%
27,Cc1nn(-c2ccccc2)c2c1C(c1cccc([N+](=O)[O-])c1)N(c1ccccc1)C(=O)N2 (stereo not shown),11.1%
28,Cc1cc(C)n(CC(O)COc2c(C)cccc2C)n1 (stereo not shown),-1.28%

row,Compound,"hERG current change (%, negative = inhibition) at 10uM"
1,O=C(NCCCn1ccnc1)c1ccc(Cl)s1,5.72%
2,CC(C)CCCN1C(Nc2ccccc2)=NC[C@@H]1C,-11.4%
3,CC(=O)N1CCOc2ccc(S(=O)(=O)N3CCC(C(=O)NCc4ccc(F)cc4)CC3)cc21,4.09%
4,CCC1C(=O)C(CC)C(c2ccccc2)NC1c1ccccc1 (stereo not shown),11.9%
5,COc1ccccc1N1CCN(C(=O)c2cccc(N3C(=O)C4C5C=CC(C5)C4C3=O)c2)CC1 (stereo not shown),5.22%
6,O=C(CCC(=O)c1ccc[nH]1)c1ccc(Cl)cc1,-5.4%
7,CC(/C=N/Nc1ccc2nncn2n1)=C\c1ccccc1,-51.8%
8,Cn1c(CCN2CCCCC2)nc2cc(NC(=O)COc3ccc([N+](=O)[O-])cc3)ccc21,-63.1%
9,COc1ccc(N2CCN(C(=O)C3CCN(S(=O)(=O)c4cccs4)CC3)CC2)cc1,-49.3%
10,O=C(CCc1nc2ccccc2c(=O)[nH]1)NNC(=O)COc1cccc(F)c1,-1.88%
11,O=C(NCCc1ccccc1)/C(=N\O)c1ccccc1,7.7%
12,O=C(Nc1ccccc1)C1CCN(C(=O)c2ccc([N+](=O)[O-])cc2)CC1,-71.4%
13,COCCn1c(SCC(=O)Nc2c(C)n(C)n(-c3ccccc3)c2=O)nnc1-c1ccncc1,5.95%
14,Cc1ccc(-c2ccc(/C=N/NC(=O)CN3CCOCC3)o2)cc1[N+](=O)[O-],-29.5%
15,CC(NC(=O)Nc1ccc(Cl)cc1)C1CCCO1 (stereo not shown),7.05%
16,CN1C(c2ccc(F)cc2)=CS/C1=C(\C#N)c1nnc2n1-c1ccccc1SC2,-45.5%
17,COc1cc(C(=O)N(C)CCOc2ccccc2)ccc1OCC(=O)Nc1cccc(C(F)(F)F)c1,-14.2%
18,O=C(O)CC(CC(=O)Nc1ccc(C(=O)O)cc1)c1ccccc1 (stereo not shown),12.9%
19,O=C(CSc1ccc([N+](=O)[O-])cc1)NCC1CCCCC1,-15%
20,Cc1cccc(NC(=O)Nc2ccccc2[N+](=O)[O-])n1,16.7%
21,OCCC1CN(Cc2ccccc2O)CCN1CCCc1ccccc1 (stereo not shown),-74.8%
22,COc1ccc(/C=C(/NC(=O)c2ccccc2)C(=O)N/N=C/c2ccncc2)cc1,9.78%
23,Cc1nn(C)cc1/C=N/NC(=O)c1sc2ccccc2c1Cl,-6.47%
24,O=[N+]([O-])c1nn(-c2ccccc2)[n+]([O-])c1N1CCN(c2ccccc2)CC1,-0.32%
25,O=C(COC(=O)c1ccco1)NC(c1ccccc1)c1ccccc1,3.56%
26,S=C(Nc1ccc(Cl)cc1)NC1CC2CCC(C1)N2Cc1ccccc1 (stereo not shown),-66.1%
27,Cc1ccc(CSc2nc3sc(C)c(C)c3c(=O)n2Cc2ccco2)cc1,-6.19%
